# An excerpt weighted towards active compounds, which were near 11% of everything screened.
# G9a block – blocks human histone lysine methyltransferase G9a | Q96KQ7 | G9a H3K9 monomethylation, AlphaScreen, 2 h | Potency, µM (top dose mostly 102 µM), without a hit: top-dose activity, negative = inhibition, most hits filed as inhibitors | hit rate 8.8% among 350,000 | AID 504332; also: % is scaled to controls: 0 for no effect and ±100 for the full control effect; nearly all actives have a fitted effect of over 75% in size
#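 Readings reflect AlphaScreen signal from monomethyl-H3K9 antibody detection. HMT at 20 nM; substrate b-H3K9 500 nM; cofactor SAM 20 uM; 2 h RT reaction; compounds tested as titrations in qHTS with 15 min preincubation.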
# JMJD2A Tudor – inhibitors of human JMJD2A Tudor domain. O75164. AlphaScreen JMJD2A-Tudor / H3K4me3 peptide binding. Potency, µM (doses to about 114 µM), inactives show at the highest dose activity change, negative = inhibition, usual class: inhibitors. hit rate 4.4% among 390,000. AID 504339; also: % is scaled to controls: 0 for no effect and ±100 for the full control effect; nearly all actives have a fitted effect of over 50% in size
# HP1b chromo inh – HP1-beta chromodomain-methylated histone interaction inhibition; P83916; AlphaScreen HP1-beta / biotin-H3K9me3 peptide binding; Potency, µM (doses to about 114 µM), without a hit: top-dose activity change, negative = inhibition, actives largely listed as inhibitors; hit rate 0.56% among 390,000; also: nearly all actives have a fitted effect of over 70% in size
#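 Compound inhibition of the preformed complex between 50 nM HP1-beta and 50 nM biotinylated H3K9me3 peptide was read by AlphaScreen. Buffer was PBS pH 7.4 with 0.01% Tween-20. Incubations ran 30 min at room temperature, with 10 ug/mL donor/acceptor beads.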
# PLK1 PBD inh – blocks phosphopeptide binding to human PLK1 polo-box domain | P53350 | Plk1 PBD binding of FITC phosphopeptide, fluorescence polarization | Potency, µM, inactives show max response, negative = inhibition, hits mostly inhibitors | hit rate 2.8% among 360,000 | AID 720504; also: series mostly up to about 57 µM; % is scaled to controls: 0 for no effect and ±100 for the full control effect; nearly all actives have a fitted effect of over 65% in size
# Target sequence (P53350 whole entry, looked up, the tested form may be a part): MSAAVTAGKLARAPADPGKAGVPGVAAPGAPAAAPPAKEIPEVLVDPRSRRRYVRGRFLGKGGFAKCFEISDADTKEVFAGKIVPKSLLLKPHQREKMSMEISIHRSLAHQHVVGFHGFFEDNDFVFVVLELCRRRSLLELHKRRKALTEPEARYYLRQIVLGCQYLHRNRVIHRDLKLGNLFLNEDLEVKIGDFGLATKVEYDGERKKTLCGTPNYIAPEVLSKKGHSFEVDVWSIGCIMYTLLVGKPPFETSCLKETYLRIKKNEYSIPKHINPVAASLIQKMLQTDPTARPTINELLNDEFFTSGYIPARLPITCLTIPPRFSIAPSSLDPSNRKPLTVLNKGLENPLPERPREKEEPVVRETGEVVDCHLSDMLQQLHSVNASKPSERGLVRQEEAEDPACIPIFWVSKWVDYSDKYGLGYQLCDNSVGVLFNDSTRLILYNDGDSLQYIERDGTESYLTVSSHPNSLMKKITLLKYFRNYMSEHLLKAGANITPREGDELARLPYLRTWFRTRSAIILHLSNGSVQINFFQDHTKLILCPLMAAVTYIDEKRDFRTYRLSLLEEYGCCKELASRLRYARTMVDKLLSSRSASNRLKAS
# BAZ2B block – blocks human BAZ2B | Q9UIF8 | AlphaScreen BAZ2B-H3K14Ac peptide displacement | Potency, µM (doses to about 114 µM), for the others: at the top dose activity change, negative = inhibition, hits mostly inhibitors | hit rate 4.4% among 360,000; also: % is scaled to controls: 0 for no effect and ±100 for the full control effect; nearly all actives have a fitted effect of over 60% in size
#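 Multi-concentration screen (max 110 uM) measuring displacement of acetylated histone H3 peptide from BAZ2B by AlphaScreen, using 50 nM protein, 50 nM peptide and 10 ug/mL streptavidin donor plus Ni-chelate acceptor beads.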
# VDR inhibitor – blocks the human vitamin D receptor. hit rate 0.93% among 400,000. AID 504847. P11473. VDR-SRC2-3 peptide fluorescence polarization, 2 h. Potency, µM, for the others: max response, negative = inhibition, hits mostly inhibitors; also: % is scaled to controls: 0 for no effect and ±100 for the full control effect
#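 FP read-out; VDR + SRC2-3 coactivator peptide; 23 nl compound by pintool; 2 h RT incubation; reagents held at 4 deg C, protected from light.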
# An asterisk follows results filed as active; ? = inconclusive; · = not tested or not shown; [ ] = dose if it differs, or a comment. Calls follow the shape of the dose curve; as a rule, active = well fitted curve in the direction sought with a large enough effect; inconclusive = small, poorly fitted or top-dose-only effect, or another doubt; inactive = no such curve, though single readings can be large; an effect the other way counts as inactive or inconclusive. Potency is read from the fitted curve at half-maximal effect.
SMILES,G9a block,JMJD2A Tudor,HP1b chromo inh,PLK1 PBD inh,BAZ2B block,VDR inhibitor
CCc1nnc(NC(=O)c2ccc(S(=O)(=O)N3CCCC(C)C3)cc2)o1 (stereo not given),62%,-26%,42%,-3%,89µM*,-5%
CN(C)/C=C/C(=O)c1ccc(-c2ccc(Cl)cc2Cl)o1,45µM*,-22%[57.1 µM],-21%,-30%,?,?
Cc1ccc(S(=O)(=O)N2CCOCC2)cc1N/N=C(\C#N)c1nc2ccccc2[nH]1,35µM*,-31%,-10%,-1%,-26%,1%
Cc1ccc(CN(C(=O)COc2ccc(Br)cc2)C2CCS(=O)(=O)C2)o1 (stereo not given),-8%,25µM*,-8%,12µM*,?,?
COC(=O)c1cc(C#N)c(=O)[nH]c1C,8%,-1%,45%,3%,1%,6%
O=C(Cc1cccc(NC(=O)C2CCN(C(=O)C3CCCCC3)CC2)c1)Nc1cccc(C(=O)N2CCCCC2)c1,·,-16%,34%,-16%,·,-11%
COCCCNC(=O)/C=C/c1ccc(Cl)cc1Cl,2%[0.501 µM],-11%,18%,-2%,-12%,-14%
COC(=O)c1sc(NC(=O)CSc2n[nH]c(N)n2)c(C(=O)OC)c1C,20%,-7%,35%,-7%,-9%,-4%
CC(C)Cn1c(N)c(C=O)c(=O)[nH]c1=O,8%,-11%,27%,-1%,·,-16%
Cc1cc(C(=O)N/N=C/c2cccn2C)n[nH]1,?,-3%,20%,-3%,-27%,-5%
COc1ccc(C2C(C(C)=O)=C(C)N=c3s/c(=C/c4ccc5c(c4)OCO5)c(=O)n32)cc1 (stereo not given),-33%[12.7 µM],·,·,·,-39%,·
O=c1[nH]c2ccc(Br)cc2c(-c2ccccc2)c1CN1CCOCC1,50µM*,?,13%,?,-11%,?
COCCOC(=O)C1=C(C)OC(N)=C(C#N)C1c1cc2cccc(C)c2nc1Cl (stereo not given),·,-23%,9%,-17%,50µM*,-3%
COc1ccc(/C=C/C(=O)c2cc(F)ccc2OC(=O)c2ccc(OC)c(OC)c2)cc1OC,56µM*,-28%,33%,-4%,?,-22%
CS(=O)(=O)c1ccc2nc(NC(=O)CN3CCN(Cc4ccccc4)CC3)sc2c1,13µM*,?,17%,-3%,-5%,-7%
CCCCC(=O)Nc1cccc(NC(=S)NC(C)=O)c1,-19%[59 µM],11%[57.1 µM],19%,-26%,-6%,?
CCOC(=O)c1c(C)oc2ncnc(NCCCN3CCN(c4cc(C)ccc4C)CC3)c12,?,?,2%,·,?,4%
Cc1ccc(Nc2ncnc3c2nc2n3CCCC2)c(Br)c1,-10%[59 µM],-9%,31%,·,-1%,4%
COC(=O)C(C)NC(=O)C1CCCN1C(=O)CNC(=O)OCc1ccccc1 (stereo not given),17%,-6%,20%,1%,-1%,-3%
Cc1ccc(C(=O)O)cc1NC(=O)CCc1ccccc1,5%,?,-6%,17µM*,-28%,-10%
O=C(N/N=C\c1ccc(Cl)s1)c1ccc(Cn2cccn2)o1,10%[59 µM],50µM*,-10%,27µM*,8%,71µM*
Cc1ccc(C)c(-n2c(SCC(N)=O)nnc2-c2ccccn2)c1,?,79µM*,24%,-4%,18µM*,12%
CCOC(=O)c1ccc(NC(=O)CN2C(=O)NC3(CCCCCCC3)C2=O)cc1,4%[12.7 µM],-19%,19%,-3%,-7%,-8%
CCCN(CCC)CCOc1cc(C)ccc1C(C)C,18µM*,3.2µM*,?,4%,?,-1%
O=C(NCCc1ccccc1)c1nc(-c2ccc(Cl)cc2)n2c1CCCCC2,14µM*,22µM*,-19%,·,25µM*,-2%
Cc1cccc(OCC(=O)Nc2ccncc2)c1C,·,-12%,20%,-4%,2%,-1%
OC(CN1CCOCC1)C12CC3CC(CC(C3)C1)C2 (stereo not given),22%[59 µM],-5%,13%,-9%,9%,9%
Cc1cc[n+](-c2[nH]c(=O)sc2/C=N/N=C(\[O-])c2ccccc2)cc1C,50µM*,0%[57.1 µM],34%,24µM*,?,-22%
C=CC[N+](C)(C)C/C(Cl)=C(\Cl)c1ccccc1,?,-2%,19%,-8%,6%,-15%
Cc1ccc(OCCNc2cc(N3CCN(CCO)CC3)ccc2[N+](=O)[O-])cc1C,?,?,?,-20%,32µM*,-8%

# Compound activity: PubChem BioAssay, National Center for Advancing Translational Sciences (NCATS)
